This note sets out measurements from PubChem BioAssay (NCATS).

Values joined by “and” are separate entries in the source; they are usually repeats but may differ in a detail not shown here. Equal values may be shown once. Inconclusive results are not listed. Active and inactive are the calls of the source. Unless noted, the call rests on the fitted dose curve; in most records, active means well fitted curve in the direction sought with a large enough effect; inconclusive means small, poorly fitted or top-dose-only effect, or another doubt; inactive means no such curve, though single readings can be large; an effect the other way counts as inactive or inconclusive.

The target of test [1] is Glucocorticoid receptor (Homo sapiens) (UniProt P04150). Kind of test: GR-GFP Redistribution (AID 450;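 active means compounds whose dose series gives a full or clear partial fitted curve of increased nuclear translocation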; further: potency means the concentration at half of the fitted maximal effect). Conditions: U2OS GR-GFP nuclear translocation, laser cytometry, 2 h.
Test [2] has as its target Mitogen-activated protein kinase 10 (Mus musculus) (UniProt Q61831). Kind of test: JNK3 AlphaScreen Assay (AID 530; active means well fitted curve in either direction with a large enough effect, not every such curve was filed as active;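 further: kinase came from lysate of stimulated human HepG2 cells; signal reports phosphorylation of biotinylated GST-cJun 1-79 at Ser73 with 10 µM ATP; on the % scale 0 is the no-effect control and ±100 the full control effect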). Particulars: JNK3 lysate, c-Jun phosphorylation; series mostly up to 57.1 µM. The method in brief:
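Inhibitors reduce antibody binding to phosphorylated biotin-cJun, lowering AlphaScreen luminescence. Lysates from HepG2 cells pre-activated by IL-1beta plus TNF-alpha supplied JNK3; compounds were titrated.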
(In general: Bead proximity is the source of the signal in Alpha formats.)

Test [3] is described as follows: Cell Viability - BJ (AID 421; calls by dose curve;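 further: potency means the concentration at half of the fitted maximal effect; cells exposed to compound for 40 hours at 37 °C before readout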). Particulars: BJ fibroblast viability, qHTS. The method in brief: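 Cytotoxicity as drop in intracellular ATP (CellTiter-Glo, 20 min RT) after 40 hr compound exposure of BJ fibroblasts at 37 °C. Titrations scaled between DMSO and 100 uM tamoxifen, Hill-fitted for AC50.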
On the technique in general: Quantitative high-throughput screening tests each substance at several concentrations.

A short description of test [4]: Cell Viability - Jurkat (AID 426;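 active means dose-dependent loss of cell ATP signal giving a full or clear fitted curve, ranked by lower potency value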; further: potency means the concentration at half of the fitted maximal effect). Conditions: qHTS. An outline of the steps:
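Jurkat (Clone E6-1) cells, 5000/well in complete medium, exposed to compounds for 40 hr at 37C; intracellular ATP measured by CellTiter-Glo luminescence after 20 min at room temperature. AC50 from Hill fits.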

Test [5] in a line: Cell Viability - Hek293 (AID 427;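 active means compounds whose dose-response curve shows a full or clear partial loss of cell viability, called from curve shape rather than a numeric limit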;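 further: potency means the concentration at half of the fitted maximal effect; cells exposed to compound for 40 hours at 37 °C before reading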). Particulars: qHTS. The method in brief: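 Luminescent ATP content (CellTiter-Glo, 20 min at room temperature) was measured after a 40 hr, 37 °C compound exposure of HEK293 cells. AC50 values came from Hill-equation fits of qHTS concentration-response data normalized to DMSO and 100 uM tamoxifen.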
A short description of test [6]: Cell Viability - HepG2 (AID 433; calls by dose curve;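 further: potency means the concentration at half of the fitted maximal effect; potency for ATP loss meaning cytotoxicity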). Conditions: qHTS. The method in brief: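 HepG2 hepatocellular carcinoma cells (1500/well) were treated with compounds for 40 h at 37 °C in complete medium; intracellular ATP was read by CellTiter-Glo luminescence. Data were normalized to DMSO and 100 uM tamoxifen, and AC50 came from Hill fits.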
Test [7] is described as follows: Cell Viability - MRC5 (AID 434; calls by dose curve;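 further: potency means the concentration at half of the fitted maximal effect; potency reflects cytotoxicity seen as loss of intracellular ATP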). Conditions: MRC5 lung fibroblast viability, qHTS. An outline of the steps:
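MRC5 normal human lung fibroblasts (1500/well) were treated with compounds for 40 hr at 37 °C in complete medium, and viable cells were measured as intracellular ATP by CellTiter-Glo luminescence. AC50 came from Hill fits, normalized to DMSO and 100 uM tamoxifen.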

Test [8] is described as follows: Cell Viability - SK-N-SH (AID 435; calls by dose curve;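 further: potency means the concentration at half of the fitted maximal effect; compound exposure lasted 40 h at 37 °C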). Particulars: SK-N-SH neuroblastoma cell viability qHTS. An outline of the steps: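 SK-N-SH human neuroblastoma cells (1500/well) were exposed to compounds in complete medium for 40 h at 37 °C, and intracellular ATP was then measured by CellTiter-Glo luminescence. AC50 was taken from Hill fits, normalized to DMSO and 100 uM tamoxifen.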

The nature of test [9]: Cell Viability - NIH 3T3 (AID 541). Further: nearly all actives have a fitted effect of over 25% in size. Further: potency means the concentration at half of the fitted maximal effect.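 On activity change, negative = cytotoxicity: plate controls were DMSO alone for no effect and tamoxifen positive control for full effect.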 Particulars: NIH 3T3 cell viability, qHTS; activity change, negative = cytotoxicity: at 92.2 µM (top of the series). The method in brief:
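Mouse NIH 3T3 fibroblasts, 1000 cells/well, rested 5 hr at 37 °C, then exposed to compound for 40 hr at 37 °C in complete medium. Viability read as intracellular ATP by CellTiter-Glo luminescence; AC50 from Hill-equation fits of concentration-response data.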

A short description of test [10]: Cell Viability - HUV-EC-C (AID 542). Further: nearly all actives have a fitted effect of over 35% in size. Further: potency means the concentration at half of the fitted maximal effect. On activity change, negative = cytotoxicity: on the % scale 0 is the no-effect control and ±100 the full control effect. Particulars: HUV-EC-C endothelial cell viability, qHTS; series mostly up to 92.2 µM. The method in brief:
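HUV-EC-C human vascular endothelial cells, 1000/well, exposed to compound for 40 hr at 37 °C in complete medium. Intracellular ATP was read by CellTiter-Glo luminescence. AC50 came from Hill-equation fits of concentration-response data.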

Test [11] in a line: Cell Viability - H-4-II-E (AID 543). Further: nearly all actives have a fitted effect of over 35% in size. Further: potency means the concentration at half of the fitted maximal effect. Conditions: H-4-II-E rat hepatoma viability; series mostly up to 92.2 µM. An outline of the steps: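 Rat hepatoma H-4-II-E cells, 1500 per well, treated 40 h at 37 °C in complete medium. Cellular ATP read by CellTiter-Glo luminescence; AC50 from Hill fits of concentration-response.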
The nature of test [12]: Cell Viability - SH-SY5Y (AID 544). Further: nearly all actives have a fitted effect of over 55% in size. Further: potency means the concentration at half of the fitted maximal effect. Particulars: SH-SY5Y neuroblastoma cell viability; series mostly up to 92.2 µM. An outline of the steps: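 SH-SY5Y human neuroblastoma cells (1500/well) incubated 5 h, then compound-treated 40 h at 37 °C in complete medium. Viability read as intracellular ATP by CellTiter-Glo luminescence after 20 min; AC50 from Hill-equation fits of qHTS concentration-response.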

Test [13] can be described thus: Cell Viability - Renal Proximal Tubule (AID 545). Further: nearly all actives have a fitted effect of over 40% in size. Further: potency means the concentration at half of the fitted maximal effect.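 On activity change, negative = cytotoxicity: 0% = DMSO only and -100% = 100 µM tamoxifen.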 Conditions: renal proximal tubule cells viability; activity change, negative = cytotoxicity: at 91.7 µM (top of the series). The method in brief: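 Primary rat renal proximal tubule cells (1000/well) were treated with compounds for 40 hr at 37 °C in complete medium. Intracellular ATP was measured by CellTiter-Glo luminescence, and AC50 values came from Hill-equation fits of concentration-response data.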

The nature of test [14]: Cell Viability - Mesenchymal (AID 546).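 Further: cells exposed to compound for 40 hours before reading.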 Further: potency means the concentration at half of the fitted maximal effect.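 On activity change, negative = cytotoxicity: 0% = DMSO only and -100% = 100 µM tamoxifen.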 Conditions: mesenchymal cells viability, qHTS; series mostly up to 91.7 µM. The method in brief: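 Normal human renal glomerulus-derived kidney mesenchymal cells, 1000 per well in complete medium, were treated with compounds for 40 hr at 37 °C. Viability was read as intracellular ATP by CellTiter-Glo luminescence; AC50 values came from Hill-equation fits of qHTS concentration-response data.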

Glucocorticoid receptor (Homo sapiens), sequence (P04150 whole entry, looked up): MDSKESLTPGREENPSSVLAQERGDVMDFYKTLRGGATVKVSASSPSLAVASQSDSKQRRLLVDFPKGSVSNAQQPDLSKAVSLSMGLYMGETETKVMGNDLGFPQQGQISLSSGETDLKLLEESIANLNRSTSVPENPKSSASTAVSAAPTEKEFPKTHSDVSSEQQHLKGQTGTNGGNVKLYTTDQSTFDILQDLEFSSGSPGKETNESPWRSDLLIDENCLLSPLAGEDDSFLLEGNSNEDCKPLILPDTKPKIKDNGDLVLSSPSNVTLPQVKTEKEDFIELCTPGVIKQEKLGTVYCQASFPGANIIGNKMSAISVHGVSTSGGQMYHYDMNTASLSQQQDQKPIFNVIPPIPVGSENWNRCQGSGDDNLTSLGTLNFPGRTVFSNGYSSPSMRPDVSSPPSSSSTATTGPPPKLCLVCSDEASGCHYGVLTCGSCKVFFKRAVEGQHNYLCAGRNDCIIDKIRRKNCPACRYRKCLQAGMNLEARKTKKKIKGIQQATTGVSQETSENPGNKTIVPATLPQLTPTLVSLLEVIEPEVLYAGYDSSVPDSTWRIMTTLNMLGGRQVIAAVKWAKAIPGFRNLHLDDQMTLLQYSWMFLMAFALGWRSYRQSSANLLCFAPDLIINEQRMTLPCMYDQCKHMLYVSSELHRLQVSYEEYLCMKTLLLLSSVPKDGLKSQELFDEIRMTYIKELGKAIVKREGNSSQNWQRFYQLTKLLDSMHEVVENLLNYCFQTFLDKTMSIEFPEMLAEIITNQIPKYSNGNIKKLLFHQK

For the molecule `Cc1cc(C)cc(C(=O)OC2C[C@H]3CC[C@@H](C2)N3C)c1` (stereo partly drawn), the Potency in test [1] is > 46 µM (inactive). For the same molecule, the molecule was called inactive in test [2].

Consider `O=[N+]([O-])c1ccccc1`, for which the Potency in test [3], in test [4], in test [5], in [6], in [7] and in [8] was > 92 µM (inactive) in each case. Moreover, the molecule was called inactive in test [2]. Moreover, the Potency result in test [9], in [10], in test [11], in test [12], in [13] and in [14] was “inactive” in each case.

`CC(C)Nc1ccc(Nc2ccccc2)cc1`: the Potency in test [4] is 22.8 µM (active); in test [8] it was 40.5 µM (active); in [10] it was 12.6 µM (active); in test [11] it was 25.1 µM (active); in test [12], 10 µM (active). Besides, the activity change, negative = cytotoxicity in test [9] is -150% (active).

For `Clc1ccccc1Cl`, the Potency in test [3], in test [4], in test [5], in [6], in test [7] and in [8] was > 92 µM (inactive) in each case. Further, in test [2], the molecule was classed as inactive. Also, the Potency entry in test [9], in [10], in [11], in test [12], in test [13] and in test [14] was “inactive” throughout.

For `O=[N+]([O-])c1ccc(F)c([N+](=O)[O-])c1`, the Potency in test [3] was 59.9 µM (active); in [4], 8.96 µM (active); in test [6], 46.1 µM (active); in test [7], > 92 µM (inactive); in test [8], 45.7 µM (active); in test [12], 25.1 µM (active). For the same molecule, in test [2], the molecule was called inactive. Besides, the activity change, negative = cytotoxicity in test [9] was -151% (active). In addition, the Potency result in test [10] and in test [14] was “inactive” in each case.

Consider `ClC(Cl)(Cl)Cl`, for which the Potency in test [3], in test [4], in [5], in test [6], in test [7] and in [8] was > 92 µM (inactive) throughout. Also, in [2], the molecule was called inactive. The Potency entry in [9], in test [10], in [11], in test [12], in [13] and in test [14] was “inactive” each time.

As for `[Cl-].[Cl-].[Hg+2]`, the Potency is 29.4 µM (active) in [3]; 25.3 µM (active) in test [4]; 19.4 µM (active) in test [5]; 33.4 µM (active) in test [7]; 16 µM (active) in test [8]; 15.8 µM (active) in test [9]. The Potency is 10 µM (active) in [10]; 20 µM (active) in test [11]; 0.158 µM (active) in test [12]; 316 nM (active) in test [13]; 12.6 µM (active) in test [14]. Moreover, in test [2], the molecule was classed as inactive.

Consider `ClC=C(Cl)Cl`, for which the Potency in test [3], in test [4], in test [5], in test [6], in test [7] and in test [8] was > 92 µM (inactive) each time. For the same molecule, in test [2], the outcome was inactive. Besides, the Potency entry in test [9], in test [10], in test [11], in test [12], in [13] and in test [14] was “inactive” each time.

Turning to `O=Cc1ccco1`, the Potency in test [3], in test [4], in test [5], in test [6], in test [7] and in test [8] was > 92 µM (inactive) throughout. Also, the Potency result in test [9], in [10], in test [11], in [12], in test [13] and in test [14] was “inactive” throughout.

In the case of `[O]=[Cr](=[O])([OH])[O][Cr](=[O])(=[O])[OH]`, the Potency in [3] was 19.5 µM (active) and 13.4 µM (active) and 4.66 µM (active); in [4] it was 1.88 µM (active) and 3.05 µM (active) and 549 nM (active); in test [5] it was 30.9 µM (active) and 31.8 µM (active) and 19.2 µM (active); in [6], 12.2 µM (active) and 14.7 µM (active) and 7.52 µM (active); in test [7] it was 4.16 µM (active) and 11.5 µM (active) and 9.77 µM (active); in test [8], 19.2 µM (active) and 17.1 µM (active) and 3.88 µM (active). The Potency was 15.8 µM (active) in test [9]; 3.98 µM (active) and 20 µM (active) and 5.01 µM (active) in test [10]; 316 nM (active) and 15.8 µM (active) and 3.98 µM (active) in [12]; 2.51 µM (active) and 7.94 µM (active) and 501 nM (active) in [13]. Also, in [2], the molecule was classed as inactive. Also, in test [9], the activity change, negative = cytotoxicity is -141% (active) and -151% (active). In addition, the Potency result in test [14] was “inactive”.

As to `CCOC(=O)c1ccccc1C(=O)OCC`, the Potency in [3], in test [4], in test [5], in test [6], in test [7] and in [8] was > 92 µM (inactive) throughout. In addition, the result in [2] was inactive. The Potency result in test [9], in [10], in test [11], in test [12], in test [13] and in [14] was “inactive” in each case.

Consider `S=C=S`, for which the Potency in test [3], in test [4], in [5], in [6], in test [7] and in test [8] was > 92 µM (inactive) in each case. Further, the molecule was called inactive in test [2]. In addition, the Potency entry in [9], in test [10], in test [11], in test [12], in test [13] and in test [14] was “inactive” in each case.
